# Assay results from the supplement of paper PMC8728848.
# The sample as a whole holds a higher share of the strongest signals than the screen did.
# How the values were obtained:
# Experiment in all cases: glycan array binding signal (z-score within array); higher = stronger binding
# Settings in all cases: glycan notation: IUPAC condensed, linker removed
# [1] = target: Fuc(a1-2)Gal(b1-3)GalNAc(b1-3)Gal
# Summary of the method: (§1)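 Glycan array binding is given as a within-array Z-score, which can be read as non-binding when negative. The arrays, 3228 of them, came from the Consortium for Functional Glycomics database and were retained only where the protein sequence was available. Z-scores were averaged across arrays of the same protein sequence at different concentrations or buffers and across linkers.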
# [2] = target: Fuc(a1-2)Gal(b1-3)GalNAc(b1-4)[Neu5Ac(a2-3)]Gal(b1-4)Glc
# Summary of the method: as §1
# Fuc(a1-2)Gal(b1-3)GlcNAc = target: Fuc(a1-2)Gal(b1-3)GlcNAc
# Summary of the method: as §1
# Fuc(a1-2)Gal(b1-4)Glc = target: Fuc(a1-2)Gal(b1-4)Glc
# Summary of the method: as §1
# [3] = target: Fuc(a1-2)[Gal(a1-3)]Gal(b1-4)GlcNAc
# Summary of the method: as §1
# [4] = target: Fuc(a1-2)[GalNAc(a1-3)]Gal(b1-4)Glc
# Summary of the method: as §1
# [5] = target: Fuc(a1-2)[GalNAc(a1-3)]Gal(b1-4)GlcNAc(b1-3)Gal(b1-4)GlcNAc(b1-3)Gal(b1-4)GlcNAc
# Summary of the method: as §1
# Fuc(a1-3)GlcNAc = target: Fuc(a1-3)GlcNAc
# Summary of the method: as §1
# [6] = target: Fuc(a1-3)[Gal(b1-4)]GlcNAc(b1-3)GalNAc
# Summary of the method: as §1
# Gal(a1-3)Gal(b1-3)Glc = target: Gal(a1-3)Gal(b1-3)Glc
# Summary of the method: as §1
# [7] = target: Gal(a1-3)Gal(b1-3)GlcNAc(b1-2)Man(a1-3)[Gal(a1-3)Gal(b1-3)GlcNAc(b1-2)Man(a1-6)]Man(b1-4)GlcNAc(b1-4)GlcNAc
# Summary of the method: as §1
# [8] = target: Gal(a1-3)Gal(b1-3)GlcNAc(b1-6)GalNAc
# Summary of the method: as §1
# Gal(a1-4)Gal(b1-4)Glc = target: Gal(a1-4)Gal(b1-4)Glc
# Summary of the method: as §1
# Gal(b1-3)Gal(b1-4)GlcNAc = target: Gal(b1-3)Gal(b1-4)GlcNAc
# Summary of the method: as §1
# [9] = target: Gal(b1-3)GalNAc(b1-4)[Neu5Ac(a2-3)]Gal(b1-4)Glc
# Summary of the method: as §1
# [10] = target: Gal(b1-3)GlcNAc(a1-6)Gal(b1-4)GlcNAc
# Summary of the method: as §1
# Gal(b1-3)GlcNAc(b1-2)Man = target: Gal(b1-3)GlcNAc(b1-2)Man
# Summary of the method: as §1
# [11] = target: Gal(b1-3)GlcNAc(b1-3)Gal(b1-4)GlcNAc(b1-6)[Gal(b1-3)GlcNAc(b1-3)]Gal(b1-4)Glc
# Summary of the method: as §1
# [12] = target: Gal(b1-3)[Fuc(a1-4)]GlcNAc(b1-3)Gal(b1-3)[Fuc(a1-4)]GlcNAc
# Summary of the method: as §1
# [13] = target: Gal(b1-4)GlcNAc(b1-2)Man(a1-3)[Gal(b1-4)GlcNAc(b1-2)Man(a1-6)][Gal(b1-4)GlcNAc(b1-4)]Man(b1-4)GlcNAc(b1-4)[Fuc(a1-6)]GlcNAc
# Summary of the method: as §1
# [14] = target: Gal(b1-4)GlcNAc(b1-2)Man(a1-3)[Man(a1-6)]Man(b1-4)GlcNAc(b1-4)GlcNAc
# Summary of the method: as §1
# [15] = target: Gal(b1-4)GlcNAc(b1-2)Man(a1-6)[GlcNAc(b1-2)Man(a1-3)]Man(b1-4)GlcNAc(b1-4)GlcNAc
# Summary of the method: as §1
# [16] = target: Gal(b1-4)GlcNAc(b1-2)[Gal(b1-4)GlcNAc(b1-6)]Man(a1-6)[GlcNAc(b1-4)][Gal(b1-4)GlcNAc(b1-2)Man(a1-3)]Man(b1-4)GlcNAc(b1-4)GlcNAc
# Summary of the method: as §1
# [17] = target: Gal(b1-4)GlcNAc(b1-3)[Gal(b1-4)GlcNAc(b1-6)]GalNAc
# Summary of the method: as §1
# Gal3S(b1-4)Glc = target: Gal3S(b1-4)Glc
# Summary of the method: as §1
# Gal3S6S(b1-4)GlcNAc = target: Gal3S6S(b1-4)GlcNAc
# Summary of the method: as §1
# Gal3S6S(b1-4)GlcNAc6S = target: Gal3S6S(b1-4)GlcNAc6S
# Summary of the method: as §1
# Glc(a1-6)Glc(a1-6)Glc = target: Glc(a1-6)Glc(a1-6)Glc
# Summary of the method: as §1
# Glc(b1-6)Glc = target: Glc(b1-6)Glc
# Summary of the method: as §1
# [18] = target: GlcNAc(a1-4)Gal(b1-3)GlcNAc
# Summary of the method: as §1
# [19] = target: GlcNAc(a1-4)Gal(b1-4)GlcNAc(b1-3)Gal(b1-4)GlcNAc
# Summary of the method: as §1
# [20] = target: GlcNAc(b1-3)Gal(b1-4)GlcNAc(b1-6)[GlcNAc(b1-3)]Gal(b1-4)GlcNAc
# Summary of the method: as §1
# [21] = target: GlcNAc(b1-3)[GlcNAc(b1-6)]GalNAc
# Summary of the method: as §1
# [22] = target: GlcNAc(b1-4)GlcNAc(b1-4)GlcNAc(b1-4)GlcNAc(b1-4)GlcNAc
# Summary of the method: as §1
# [23] = target: Man(a1-2)Man(a1-2)Man(a1-3)Man
# Summary of the method: as §1
# MurNAc(b1-4)GlcNAc = target: MurNAc(b1-4)GlcNAc
# Summary of the method: as §1
# [24] = target: Neu5Ac(a2-3)Gal(b1-3)GalNAc(b1-4)[Neu5Ac(a2-8)Neu5Ac(a2-3)]Gal(b1-4)Glc
# Summary of the method: as §1
# [25] = target: Neu5Ac(a2-3)Gal(b1-4)GlcNAc(b1-3)Gal(b1-4)GlcNAc(b1-3)[Neu5Ac(a2-3)Gal(b1-4)GlcNAc(b1-3)Gal(b1-4)GlcNAc(b1-6)]GalNAc
# Summary of the method: as §1
# [26] = target: Neu5Ac(a2-3)Gal(b1-4)GlcNAc(b1-3)[Neu5Ac(a2-3)Gal(b1-4)GlcNAc(b1-6)]GalNAc
# Summary of the method: as §1
# [27] = target: Neu5Ac(a2-3)Gal6S(b1-4)[Fuc(a1-3)]GlcNAc
# Summary of the method: as §1
# [28] = target: Neu5Ac(a2-6)Gal(b1-4)GlcNAc(b1-2)Man(a1-3)[Neu5Ac(a2-3)Gal(b1-4)GlcNAc(b1-2)Man(a1-6)]Man(b1-4)GlcNAc(b1-4)GlcNAc
# Summary of the method: as §1
# [29] = target: Neu5Ac(a2-6)Gal(b1-4)GlcNAc(b1-2)Man(a1-3)[Neu5Ac(a2-6)Gal(b1-4)GlcNAc(b1-2)Man(a1-6)]Man(b1-4)GlcNAc(b1-4)GlcNAc
# Summary of the method: as §1
# [30] = target: Neu5Ac(a2-6)Gal(b1-4)GlcNAc(b1-3)Gal(b1-4)GlcNAc(b1-3)GalNAc
# Summary of the method: as §1
# [31] = target: Neu5Ac(a2-6)Gal(b1-4)GlcNAc(b1-3)GalNAc
# Summary of the method: as §1
# [32] = target: Neu5Ac(a2-8)Neu5Ac(a2-3)Gal(b1-3)GalNAc(b1-4)[Neu5Ac(a2-3)]Gal(b1-4)Glc
# Summary of the method: as §1
# [33] = target: Neu5Ac(a2-8)Neu5Ac(a2-3)[Gal(b1-3)GalNAc(b1-4)]Gal(b1-4)Glc
# Summary of the method: as §1
# [34] = target: Neu5Ac(a2-8)Neu5Ac(a2-8)Neu5Ac(a2-3)[Gal(b1-3)GalNAc(b1-4)]Gal(b1-4)Glc
# Summary of the method: as §1
# [35] = target: Neu5Ac(a2-8)Neu5Gc(a2-3)Gal(b1-4)GlcNAc
# Summary of the method: as §1
# Neu5Gc(a2-3)Gal(b1-4)Glc = target: Neu5Gc(a2-3)Gal(b1-4)Glc
# Summary of the method: as §1
# [36] = target: Neu5Gc(a2-3)Gal(b1-4)[Fuc(a1-4)]GlcNAc
# Summary of the method: as §1
binder,measurement,setting,value
"OVGAL11 (Ovis aries), AAF64320 (protein) MDSLPNPYLQSVSLTVCYMVKIKANLLSAFGKNPELQVDFGTGTGQGGNIPFRFWYCDGMVVMNTFTDGSWQKEEKVLTDAFVPGQPFELQFLVLEKEYQVFVKNKPICQFAHRLPLQSVKMLDVRGDIVLTSVDTL",glycan array binding signal (z-score),[1],1.72
same,glycan array binding signal (z-score),[2],6.31
same,glycan array binding signal (z-score),Fuc(a1-2)Gal(b1-3)GlcNAc,-0.096
same,glycan array binding signal (z-score),Fuc(a1-2)Gal(b1-4)Glc,-0.057
same,glycan array binding signal (z-score),[3],0.2
same,glycan array binding signal (z-score),[4],0.204
same,glycan array binding signal (z-score),[5],-0.076
same,glycan array binding signal (z-score),Fuc(a1-3)GlcNAc,4.51
same,glycan array binding signal (z-score),[6],-0.106
same,glycan array binding signal (z-score),Gal(a1-3)Gal(b1-3)Glc,-0.398
same,glycan array binding signal (z-score),[7],-0.081
same,glycan array binding signal (z-score),[8],-0.082
same,glycan array binding signal (z-score),Gal(a1-4)Gal(b1-4)Glc,-0.104
same,glycan array binding signal (z-score),Gal(b1-3)Gal(b1-4)GlcNAc,-0.063
same,glycan array binding signal (z-score),[9],1.62
same,glycan array binding signal (z-score),[10],-0.11
same,glycan array binding signal (z-score),Gal(b1-3)GlcNAc(b1-2)Man,-0.023
same,glycan array binding signal (z-score),[11],-0.113
same,glycan array binding signal (z-score),[12],-0.101
same,glycan array binding signal (z-score),[13],-0.011
same,glycan array binding signal (z-score),[14],-0.086
same,glycan array binding signal (z-score),[15],-0.094
same,glycan array binding signal (z-score),[16],-0.095
same,glycan array binding signal (z-score),[17],0.686
same,glycan array binding signal (z-score),Gal3S(b1-4)Glc,0.199
same,glycan array binding signal (z-score),Gal3S6S(b1-4)GlcNAc,-0.175
same,glycan array binding signal (z-score),Gal3S6S(b1-4)GlcNAc6S,0.724
same,glycan array binding signal (z-score),Glc(a1-6)Glc(a1-6)Glc,-0.089
same,glycan array binding signal (z-score),Glc(b1-6)Glc,0.568
same,glycan array binding signal (z-score),[18],-0.114
same,glycan array binding signal (z-score),[19],-0.089
same,glycan array binding signal (z-score),[20],-0.102
same,glycan array binding signal (z-score),[21],-0.084
same,glycan array binding signal (z-score),[22],-0.316
same,glycan array binding signal (z-score),[23],4.38
same,glycan array binding signal (z-score),MurNAc(b1-4)GlcNAc,-0.098
same,glycan array binding signal (z-score),[24],-0.069
same,glycan array binding signal (z-score),[25],-0.068
same,glycan array binding signal (z-score),[26],-0.097
same,glycan array binding signal (z-score),[27],-0.219
same,glycan array binding signal (z-score),[28],-0.08
same,glycan array binding signal (z-score),[29],-0.138
same,glycan array binding signal (z-score),[30],-0.065
same,glycan array binding signal (z-score),[31],-0.082
same,glycan array binding signal (z-score),[32],1.75
same,glycan array binding signal (z-score),[33],13.5
same,glycan array binding signal (z-score),[34],-0.044
same,glycan array binding signal (z-score),[35],0.807
same,glycan array binding signal (z-score),Neu5Gc(a2-3)Gal(b1-4)Glc,-0.214
same,glycan array binding signal (z-score),[36],0.714
